Experimental findings from PubChem BioAssay AID620 (Sanford-Burnham Center for Chemical Genomics, 2007) are described below.

Among all 87,000 compounds or so, about 360 (0.41%) were called active. What follows is part of a selection rich in actives, with near analogues and random picks from the rest. Values without a mark were called inactive. Cut-off read from the data, not from the text of the source: active = cytotoxicity above about 50%; inactive = the rest.

A short description of the test: cytotoxicity in HT1080 fibrosarcoma cells, cell-based, fluorescence readout (AID 620).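 Note: cells exposed to compound overnight then 4 h with Alamar Blue; 0% = vehicle DMSO and 100% = killing control.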 The conditions noted are these: HT1080 viability, at 10 µM, active compounds read high.
Regarding `CC(C)OC(=O)c1cccnc1SCc1cc(=O)n2ccccc2n1`, the cytotoxicity was -0.4%.

In the case of `COC(=O)Nc1nc2ccc(Sc3ccccc3)cc2[nH]1`, the cytotoxicity was 62.2% (active).

Consider `Cc1ccc(C(=O)c2nocc2C(=O)c2cccs2)cc1`, for which the cytotoxicity was -9.5%.

On to `Cc1ccc(C2CC(=O)Nc3cc4c(cc32)OCO4)o1` (stereo not drawn), for which the cytotoxicity is 40%.

With `COc1ccc(C(C)=O)cc1COC(=O)c1c(C)noc1C`, the cytotoxicity is 14%.

In the case of `CC(C)(C)N1CC(c2nc3ccccc3n2Cc2ccccc2)CC1=O` (stereo not drawn), the cytotoxicity was -14.8%.

As for `CN(C)c1ccc(-c2nn3c(-c4ccccc4Cl)nnc3s2)cc1`, the cytotoxicity was 57.2% (active).

For `Cc1cccc(-n2nnnc2SCC(=O)NCCN2C(=O)CSC2=O)c1`, the cytotoxicity was -3.3%.

For the molecule `CCOc1ccccc1C1CC(=O)Nc2cc3c(cc21)OCO3` (stereo not drawn), the cytotoxicity was 67.2% (active).

Turning to `O=C(c1cnn2cccnc12)N1CCN(c2ccccc2)CC1`, the cytotoxicity was 6.5%.

`O=c1cc(-c2ccccc2)[nH]c2ccccc12`: the cytotoxicity was 67.1% (active).

Turning to `Cn1c(=NC(=O)CN2C(=O)C3CC=CCC3C2=O)sc2ccccc21` (stereo not drawn), the cytotoxicity is -0.3%.

For `CCN1C(=O)/C(=C\N2CCCc3ccccc32)SC1=S`, the cytotoxicity was 52.5% (active).

With `CCc1c(C)nc2ncnn2c1NCCc1ccc(OC)cc1`, the cytotoxicity was 61.9% (active).

Consider `CC(=O)c1c(C)[nH]c(C(=O)N2CCN(c3ncccn3)CC2)c1C`, for which the cytotoxicity is -1.6%.

Turning to `CSc1cc(-c2ccccc2)n(Cc2ccccc2Cl)c(=O)c1C#N`, the cytotoxicity was 57.5% (active).

With `c1ccc2c(c1)c1c3n2CCNC3CCC1` (stereo not drawn), the cytotoxicity is -2.4%.

Regarding `CCOc1ccccc1NS(=O)(=O)c1cccs1`, the cytotoxicity is 56.5% (active).

With `COc1ccc(Cl)cc1NS(=O)(=O)c1ccc(S(=O)(=O)N2CCCC2)cc1`, the cytotoxicity is -1.1%.

Regarding `O=C(OCC#CCSc1nnc(-c2ccc([N+](=O)[O-])cc2)o1)c1cccs1`, the cytotoxicity is -10.8%.

As to `COc1ccccc1NC(=S)NNC(=O)c1ccc(Cl)cc1Cl`, the cytotoxicity is -4%.

Take `COc1ccccc1-c1cc(C(F)(F)F)nc(S(=O)(=O)CCCC(=O)O)n1`: the cytotoxicity is -3.7%.

For `O=C(COC(=O)c1ccccc1)NCc1ccco1`, the cytotoxicity is 6.9%.

As for `CCNc1nc(NC(C)C)nc(NS(=O)(=O)c2ccc(Cl)cc2)n1`, the cytotoxicity was -8.8%.

With `Cn1c(SCC(=O)N2CCCc3ccccc32)nnc1-c1c[nH]c2ccccc12`, the cytotoxicity was 2.9%.

Regarding `CCCCOc1ccccc1C1CC(=O)NC2=C1C(=O)CCC2` (stereo not drawn), the cytotoxicity is 56% (active).

With `CCOc1ccc(-c2nc(S(=O)(=O)c3ccccc3)c(NCc3cccnc3)o2)cc1`, the cytotoxicity was 0.3%.

`COc1ccc(S(=O)(=O)n2nc(-c3cc(OC)c(OC)c(OC)c3)cc2N)cc1OC`: the cytotoxicity was 1.5%.

In the case of `NS(=O)(=O)c1ccc(Nc2nc(-c3ccc4ccccc4c3)cs2)cc1`, the cytotoxicity was -2.9%.

For the molecule `CCOC(=O)c1[nH]c(C)c(C(=O)NCc2ccc(C)cc2)c1C`, the cytotoxicity is -8.9%.

As for `O=C(O)Cc1ccc(C(=O)c2cccs2)s1`, the cytotoxicity is 6.9%.

For the molecule `COCCOC(=O)c1[nH]c2c(c1C)C(=O)CC(c1cc(OC)ccc1OC)C2` (stereo not drawn), the cytotoxicity is -3.5%.

As to `CCN(CC)c1nc(N)nc(NS(=O)(=O)c2ccc(Cl)cc2)n1`, the cytotoxicity is 51.4% (active).

Consider `COc1cc(NS(=O)(=O)c2cc(C)ccc2OC)c(OC)cc1Cl`, for which the cytotoxicity is -2.6%.

Take `c1ccc(CNc2nc3ccccc3[nH]2)cc1`: the cytotoxicity is 4.5%.

Consider `Cc1onc(-c2c(F)cccc2Cl)c1C(=O)OCn1nnc2ccccc2c1=O`, for which the cytotoxicity is -0.3%.

`Cc1ccc(NC(=O)Cn2nnc(-c3ccccc3NC(=O)c3cccs3)n2)cc1`: the cytotoxicity was 61.8% (active).

As to `CC1=C/C(=N\OS(=O)(=O)c2ccccc2)C=CC1=O`, the cytotoxicity is 35.8%.

As to `Cc1cc(C(=O)CSc2nnnn2C)c(C)n1-c1ccc2c(c1)OCCO2`, the cytotoxicity is 13.4%.

For the molecule `Cc1ccc(S(=O)(=O)N(C)c2ccc(OCC(=O)OCc3c(C)noc3C)cc2)cc1`, the cytotoxicity was 11.5%.

For `CCOC(=O)c1c(C)sc2c1N(C(C)=O)c1cc(Cl)ccc1S2`, the cytotoxicity was 17.6%.

As for `Brc1ccc(-c2cn3cccnc3n2)cc1`, the cytotoxicity is 9.4%.

As for `O=C(O)c1cccc(CN2C(=O)CSC2=O)c1`, the cytotoxicity was 3.1%.

As to `CCn1c(SCC(=O)c2cc(C)n(C)c2C)nnc1-c1ccccc1`, the cytotoxicity was 15.3%.

As for `O=C(CN1CCCC1)N1c2ccccc2Sc2ccc(C(F)(F)F)cc21`, the cytotoxicity is -7.9%.

As to `COc1cc(C)c(C(C)C)cc1S(=O)(=O)n1ccnc1`, the cytotoxicity is -1.7%.

With `C[C@@H](C(=O)NCCc1c[nH]c2ccccc12)[C@@H]1C[C@@]1(C)[C@@H](NC(=O)OCc1ccccc1)c1ccccc1`, the cytotoxicity is 0.9%.

`Cc1cc(N2CCN(C(=O)c3ccco3)CC2)n2ncc(-c3ccccc3)c2n1`: the cytotoxicity is 5.6%.

Take `CCCCOC(=O)c1ccc(NC(=O)CSc2nncn2C)cc1`: the cytotoxicity was 61.2% (active).

`O=C(c1cc(-c2ccccc2)nc2ccccc12)N1CCN(c2ccccn2)CC1`: the cytotoxicity was -0.4%.

`Fc1ccc(Br)cc1C1C=C(c2ccc(Br)cc2)Nc2ncnn21` (stereo not drawn): the cytotoxicity was -11.5%.

For `CCOc1ccccc1NC(=O)Cn1nnc(C(=O)NCc2ccco2)c1N`, the cytotoxicity is 56.8% (active).

For the molecule `Oc1cccc2ccc(Nc3ccccn3)nc12`, the cytotoxicity is 60.9% (active).

As for `CC(CN1CCCCC1)OC(=O)Cc1ccc(Cl)cc1` (stereo not drawn), the cytotoxicity is -6.9%.

Turning to `CC(=O)c1ccc(NC(=O)C(Cc2ccccc2)NC(=O)c2ccco2)cc1` (stereo not drawn), the cytotoxicity was 16.9%.

Turning to `Cc1cccc(N2CCN(C(=O)c3ccc(CS(=O)(=O)c4ccccc4C)o3)CC2C)c1` (stereo not drawn), the cytotoxicity is 51.2% (active).

`COC(=O)c1cc2ccsc2n1Cc1nc(-c2ccc(OC)cc2)oc1C`: the cytotoxicity is -11.4%.

For `c1ccc(-c2nnc3sc(-c4cc5ccccc5o4)nn23)cc1`, the cytotoxicity is -3.1%.

Turning to `CCOc1ccccc1C(=O)N1CCN(c2cccc(Cl)c2)CC1`, the cytotoxicity is 50.8% (active).

In the case of `Cn1c(=O)c2c(nc(NCc3ccccc3)n2Cc2ccc(F)cc2)n(C)c1=O`, the cytotoxicity was -1.5%.

With `CCN1CCN(c2ncc3c(n2)CC(c2cc(OC)c(OC)c(OC)c2)CC3=O)CC1` (stereo not drawn), the cytotoxicity is 51.1% (active).

As for `Cc1ccc2[nH]c(C(=O)O)c(-c3ccccc3)c2c1`, the cytotoxicity is -8.4%.

Consider `COC(=O)c1ccccc1NC(=O)CN(c1cc(OC)ccc1OC)S(C)(=O)=O`, for which the cytotoxicity was -6.6%.

Consider `CCN(CC)S(=O)(=O)c1ccc(Br)c(OC)c1`, for which the cytotoxicity was -1.2%.

Consider `CCOC(=O)CSCC(=O)Nc1ccc(S(=O)(=O)N2CCCCC2)cc1`, for which the cytotoxicity is 6.7%.

Regarding `COCCn1c(SCC(=O)NCc2cccs2)nnc1-c1ccc(OC)cc1`, the cytotoxicity is 7.9%.

Consider `COc1ccccc1-n1cnc2cc(NCc3ccccn3)ccc21`, for which the cytotoxicity was -10%.

In the case of `O=C(C1CCCN1S(=O)(=O)c1ccc(Cl)c(Cl)c1)N1CCCCC1` (stereo not drawn), the cytotoxicity was -5%.

In the case of `Cc1cccc(-c2noc(CCC(=O)NCc3ccco3)n2)c1`, the cytotoxicity was 7.3%.

As for `C/C=C(\CS(=O)(=O)c1ccccc1)S(=O)(=O)c1ccccc1`, the cytotoxicity was -9.9%.

For `CC(=O)N=c1sc2ccccc2n1C`, the cytotoxicity was -2.3%.

For the molecule `CC(=O)NC1C(=O)N(C)c2ccc(Br)cc21` (stereo not drawn), the cytotoxicity is -16.4%.

With `Cc1cc(C)cc(OC(=O)N2CCOCC2)c1`, the cytotoxicity is 3.6%.

With `CCOC(=O)c1ccc(NC(=O)c2c(C)[nH]c(C(=O)OCC)c2C)cc1`, the cytotoxicity is 5.5%.

Turning to `O=C(NCC(c1cccs1)N1CCOCC1)c1ccc(Br)o1` (stereo not drawn), the cytotoxicity was 56.3% (active).

Turning to `Cc1cc(NC(=O)COc2ccccc2)n(-c2ccccc2)n1`, the cytotoxicity is 7.7%.

`O=C1C2CC=C(Cl)CC2C(=O)N1c1ncn[nH]1` (stereo not drawn): the cytotoxicity was -1.3%.

Take `CCOCCCn1c(SCC(=O)Nc2ccc(C(N)=O)cc2)nc2ccccc2c1=O`: the cytotoxicity was -6%.

As to `Cc1cccc(C)c1NC(=O)CSc1nc(-c2ccco2)cc(C(F)(F)F)n1`, the cytotoxicity was 3.3%.

With `COC(=O)c1ccc(C)c(NS(=O)(=O)c2ccc(OC)c(OC)c2)c1`, the cytotoxicity was 4%.

Regarding `Cc1ccc(NC(=O)c2oc3c(c2C)C(=O)CC(C)(C)C3)cc1`, the cytotoxicity is -0.8%.

For `Cc1ccc(Oc2cc(-n3nc(C)cc3C)ncn2)cc1`, the cytotoxicity is -3.6%.

`C=Cn1c(C(=O)O)cc(CC)c1-c1ccccc1`: the cytotoxicity was -2.7%.

As to `COc1ccc(C2CC(=O)c3c(C)nc(N4CCN(Cc5ccccc5)CC4)nc3C2)cc1OC` (stereo not drawn), the cytotoxicity was -20.1%.

`CCOC(=O)C(C)Oc1cccc2c(=O)n(CC(=O)N3CCc4ccccc43)ccc12` (stereo not drawn): the cytotoxicity was 4.2%.

`CCOc1ccc(-c2cc(C(=O)O)c3ccccc3n2)cc1`: the cytotoxicity was 23.3%.

As for `Nc1c(C(=O)NCc2ccccc2)nnn1Cc1ccc(F)cc1`, the cytotoxicity is 1.7%.

For the molecule `O=C(Nc1ccc2c(c1)OCO2)OCc1ccccc1`, the cytotoxicity is 13.2%.

In the case of `Brc1ccc(-c2nnc3n2-c2ccccc2CC3)cc1`, the cytotoxicity is 2%.

In the case of `Cc1ccc(-c2csc3ncnc(NCCN4CCOCC4)c23)cc1`, the cytotoxicity is -10.9%.

`COc1cc(C2C(C#N)=C(N)Oc3cc(N(C)C)ccc32)cc2c1OCO2` (stereo not drawn): the cytotoxicity is 63.3% (active).

As for `CC1CCCN(S(=O)(=O)c2ccc(NC(=O)CN3CCN(C)CC3)cc2)C1` (stereo not drawn), the cytotoxicity was -6.1%.

In the case of `COc1ccc(CNC(=O)Nc2ccc(C)cc2)cc1`, the cytotoxicity was -2.8%.

Regarding `c1ccc2[nH]c(CSc3nc4ccccc4s3)nc2c1`, the cytotoxicity is -3.3%.

As for `CC1=CC(C)(C)N(C(=O)c2ccccc2)c2ccc(C)cc21`, the cytotoxicity was -8.8%.

For `Cc1noc(C)c1CSc1nnc(-c2ccccc2)n1Cc1ccco1`, the cytotoxicity is 2.6%.

Consider `CCOc1cc(/C=N/n2cnnc2)c(Br)cc1O`, for which the cytotoxicity was 62.2% (active).

Regarding `COC(=O)c1ccccc1NC1=C/C(=N\S(=O)(=O)c2cccs2)c2ccccc2C1=O`, the cytotoxicity is -53%.
